Results on 59 molecules are retold here after PubChem BioAssay AID1745848 (National Center for Advancing Translational Sciences (NCATS), 2022).

Screen size: about 2,100 compounds; about 940 (45%) were called active. Not shown: some 48% with an inconclusive outcome. So high a share suggests a set chosen from earlier hits. This is one part of the list. Unmarked numbers belong to inactive results. Calls come from the whole dose curve; as a rule, active = well fitted inhibition curve with a large enough effect; inconclusive = small, poorly fitted or top-dose-only effect; inactive = no such curve, though single readings can be large or run the other way.
Potency is the fitted concentration of half-maximal effect.

A short description of this assay: Confirmatory qHTS for Inhibitors of ATXN expression.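 For activity change, negative = inhibition: 0% = DMSO vehicle wells and -100% = medium-only wells without cells.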 Note: nearly all actives have a fitted effect of over 65% in size. The note with it: ATXN2-luciferase reporter cells, luminescence, 24 h; series mostly up to 11.5 µM; activity change, negative = inhibition: at the top concentration. Summed up:
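Cells carrying ATXN2-luciferase reporter exposed 24 h at 37 C to compound. Viability then read by CellTiter-Fluor (25 uM GF-AFC, 30 min), followed by SteadyGlo luminescence; medium-only wells set 100% inhibition.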
On the technique in general: In qHTS, concentration-response curves come from the screen itself.
For `CCSc1ccc(-c2cc(NC=O)c3ncc(-c4cccc(C(=O)NCCN(C)C)c4)n3c2)cc1`, the Potency was 3.16 µM (active). In the case of `C=CCOc1ccc(CNc2ccc3[nH]c(=O)[nH]c3c2)cc1OC`, the “activity change, negative = inhibition” value is -2% [at 57.5 µM]. Turning to `CCN(CC)c1ccc(/C=N/NC(=O)Cc2cccs2)c(O)c1`, the Potency was 2.82 µM (active). On the same count and under the same terms, under `Clc1ccc(C[n+]2cc(-c3ccccc3)n3c2CCCCC3)c(Cl)c1` stands 15.8 µM (active). On to `O=C(Nc1nc(-c2ccccn2)cs1)c1ccccc1-n1cnnn1`, for which the Potency is 2 µM (active). As for `COc1ccc(N2CCN(C(=O)c3cc4c(C)nc5ccccc5c4o3)CC2)cc1`, the Potency is 25.1 µM (active). The same measure, in the same setting: under `COc1cccc(CN(C)C(=O)c2ccc(OCC(=O)Nc3cccc(C(F)(F)F)c3)c(OC)c2)c1` stands 15.8 µM (active); under `CCCCCc1ccc(OCCCC[n+]2cccc(C)c2)c(CCCCC)c1`, 14.1 µM (active); under `CC(=NNc1nc2ccccc2o1)c1ncccn1`, 0.199 µM (active). For `O=C(N/N=C/c1c(O)ccc2ccccc12)c1cccnc1`, the Potency is 3.16 µM (active). Same read-out and setting: under `CCC(=O)NC(=S)NNC(=O)c1ccc(OC)cc1` stands 15.8 µM (active); under `Cc1ccc(CN2CC(C(=O)Nc3ncc(C)s3)CC2=O)cc1` (centres undefined), 1.78 µM (active). As for `CCN1C(=O)C(CC(=O)Nc2ccc(OC)cc2)N(CCc2ccc(F)cc2)C1=S` (centres undefined), the Potency was 2.82 µM (active). With `CC(=O)Nc1cc(-c2ccc(C(=O)NC3CC3)cc2)cn2c(-c3cccc(C(C)=O)c3)cnc12`, the “activity change, negative = inhibition” value was -13.8% [at 57.5 µM]. In the case of `O=C(NC(Nc1nc2ccc([N+](=O)[O-])cc2s1)(C(F)(F)F)C(F)(F)F)c1ccccc1`, the Potency was 0.355 µM (active). Take `COc1cc(C#Cc2c(-c3cncn3C)n(C)c3ccc(-c4cnc(OC)nc4)cc23)cc(OC)c1`: the Potency was 3.16 µM (active). Still for that read-out and setting: under `CCCCC(=O)NC(c1ccc(N(CC)CC)cc1)c1ccc2cccnc2c1O` (centres undefined) stands 0.355 µM (active); under `Oc1ccc(N2CCN(c3ccnc4cc(Cl)ccc34)CC2)cc1`, 15.8 µM (active); under `Cc1ccc(C(C)C)c(OCc2ccc(C(=O)N/N=C/c3ccc(O)cc3O)cc2)c1`, 1.58 µM (active). Regarding `O=C(CSC1=NNC(c2ccccn2)S1)Nc1ccc(C(F)(F)F)cc1` (centres undefined), the Potency was 28.2 µM (active). The same measure, in the same setting: under `Cc1cc(C)c2nc(NNC(=O)c3ccc(S(=O)(=O)N4CCc5ccccc5C4)cc3)sc2c1` stands 3.16 µM (active). The same measure, in the same setting: under `O=[N+]([O-])c1ccc(O)c(/C=N/Nc2ccccn2)c1` stands 0.631 µM (active); under `C/C(=N\NC(=O)CCCNc1ccc(C)cc1)c1ccccn1`, 14.1 µM (active); under `Cc1ccnc(N2C(=O)c3cccc4c([N+](=O)[O-])ccc(c34)C2=O)c1`, 28.2 µM (active).

As for `CC1CC2(C)Oc3ccccc3CC2C(C)C1CNCCCN(C)C` (centres undefined), the Potency was 14.1 µM (active).

Regarding `Oc1ccc(Cl)c2cccnc12`, the Potency is 28.2 µM (active). On the same count and under the same terms, under `Cc1ccc(SCCC(=O)N/N=C/c2ccccc2O)cc1` stands 3.55 µM (active); under `Cc1cccn2c(=O)c3cc(C(=O)NCCN4CCOCC4)c(=N)n(Cc4ccc(F)cc4)c3nc12`, 7.08 µM (active); under `Oc1c(C(Nc2nccs2)c2ccc(C(F)(F)F)cc2)ccc2cccnc12` (centres undefined), 1.78 µM (active). On the same count and under the same terms, under `COc1cccc(-c2cc3nc(-c4ccccc4)cc(N4CCN(C(=O)c5ccoc5)CC4)n3n2)c1` stands 2.82 µM (active). Same read-out and setting: under `O=C(CN1C(=O)c2ccccc2S1(=O)=O)N1CCc2ccccc21` stands 0.447 µM (active); under `CC(Nc1ccccc1CO)C(=O)Nc1cccc(Cl)c1Cl` (centres undefined), 2.24 µM (active). Consider `O=c1cc(N2CCN(c3cccc(Cl)c3)CC2)[nH]c(=O)n1C1CCCCC1`, for which the Potency is 0.355 µM (active). Still for that read-out and setting: under `Oc1c(C(Nc2ccccn2)c2ccccn2)ccc2cccnc12` (centres undefined) stands 3.16 µM (active). As for `CC(=O)c1ccc(N2CCN(CC(O)COC(c3ccccc3)c3ccccc3)CC2)cc1` (centres undefined), the “activity change, negative = inhibition” value is -21.7%. For the molecule `CCOc1ccc(NS(=O)(=O)c2ccc(C(=O)NNC(=O)c3ccccc3O)cc2)cc1`, the Potency was 15.8 µM (active). Same read-out and setting: under `CC(C)(C)S(=O)(=O)/C(C#N)=N/Nc1ccc(Cl)cc1` stands 20 µM (active). With `COc1ccc(-c2noc(CCCC(=O)NC3CCCC3)n2)cc1`, the Potency was 8.91 µM (active). On the same count and under the same terms, under `CC1CCN(Cc2c(C(=O)N/N=C/c3ccccc3O)nnn2-c2nonc2N)CC1` stands 1.78 µM (active); under `CC(=O)Nc1cccc(-c2ccnc3c2CC(C)(C(=O)Nc2cccc(Oc4ccccc4)c2)O3)c1` (centres undefined), 25.1 µM (active); under `CCc1cc(C)cc(OCCNC(=O)c2cncc(Br)c2)c1`, 25.1 µM (active). On the same count and under the same terms, under `Cc1[nH]n(-c2cccc3ccccc23)c(=O)c1/C=N/NC(=O)c1cccc([N+](=O)[O-])c1` stands 7.94 µM (active). Still for that read-out and setting: under `CCc1c2c(nc3ccc(OC(=O)N4CCC(N5CCCCC5)CC4)cc13)-c1cc3c(c(=O)n1C2)COC(=O)[C@]3(O)CC` stands 0.316 µM (active); under `CN1CCN(c2cc(-c3cc(O)c4ncccc4c3)ccn2)CC1`, 12.6 µM (active); under `Fc1ccc2[nH]c3c(NCc4ccccc4)ncnc3c2c1`, 1.12 µM (active). Turning to `CCCCC(=O)N(CCOC)c1nnc(-c2ccccc2C)s1`, the “activity change, negative = inhibition” value is -18.9% [at 57.5 µM]. With `Cc1ccc(C)c(NC(=O)c2ccccc2NS(=O)(=O)c2cc([N+](=O)[O-])ccc2C)c1`, the Potency was 2.51 µM (active). Consider `Cc1c(C(=O)N2CCN(c3ccc(F)cc3)CC2)sc2ncnc(N3CCN(c4ccccn4)CC3)c12`, for which the Potency is 2.82 µM (active). In the case of `CC[n+]1c(/C=C/c2c[nH]c3ccccc23)ccc2cc(C)ccc21`, the Potency was 7.94 µM (active).

In the case of `CCCC(=O)Nc1ccc2nc(SCC(=O)N3CCCC3)sc2c1`, the “activity change, negative = inhibition” value is 4.06% [at 57.5 µM]. `CCCCC(=O)NC(c1ccccc1Cl)c1ccc2cccnc2c1O` (centres undefined): the Potency was 2 µM (active). Same read-out and setting: under `CC(C)CCn1c(N)c(S(=O)(=O)c2cccs2)c2nc3ccccc3nc21` stands 3.16 µM (active); under `O=c1c2ccccc2sc2nc(CCl)nn12`, 3.16 µM (active); under `O=C(COc1ccc(Cl)cc1)N/N=C/c1cccc2cccnc12`, 25.1 µM (active). The same measure, in the same setting: under `CN1CCC(NC(=O)c2cc(-c3cccc(Br)c3)nc3ccccc23)CC1` stands 25.1 µM (active). Same read-out and setting: under `Cc1ccc2nc(N(CCCN(C)C)C(=O)c3ccc(S(=O)(=O)N4CCCCCC4)cc3)sc2c1` stands 3.16 µM (active); under `Cc1ccc(NS(=O)(=O)c2ccc(C(=O)NNC(=O)c3ccccc3O)cc2)cc1`, 14.1 µM (active); under `COc1ccc(C(=O)NNC(=S)NC(=O)c2ccccc2)cc1`, 14.1 µM (active). On to `COc1ccc(CNC(=O)Nc2nc(C(N)Cc3ccc(Cl)cc3)cs2)cc1` (centres undefined), for which the Potency is 28.2 µM (active).
